Compounds with a hit are over-represented: about 9.4% of the library has one in this group of screens.
ELG1 repair inh: blocks ELG1-dependent DNA repair in HEK293T cells | HEK293T ELG1-luciferase reporter, luminescence, 16 h; DNA damage induced by 5-fluorouridine | Potency, µM (doses to about 46.1 µM), hits mostly inhibitors | 330,000 compounds, 2.3% hits; also: nearly all actives have a fitted effect of over 55% in size
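Step one: seed 2,000 cells per well. Step two: pin-transfer compound or DMSO alongside 5-fluorouridine. Step three: incubate 16 hr, 37 °C, 5% CO2. Step four: add ONE-Glo, wait 30 min, read luminescence.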
NPC1 prom act: activators of NPC1 promoter | Huh7 NPC1 promoter luciferase reporter, 24 h | Potency, µM (series often up to 9.22 µM), hits mostly activators | 320,000 compounds, 2.4% hits | AID 485313; also: nearly all actives have a fitted effect of over 60% in size
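Readout is luciferase luminescence, reflecting NPC1 promoter activation in stably transfected Huh7 cells after 24 h compound exposure at 37 °C in reduced-serum medium with 10% FBS.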
SMN2 splice enh: SMN2 splice variant enhancement; HEK293 SMN2-luciferase splicing reporter, luminescence, 30-36 h; Potency, µM (series often up to 46.1 µM), actives largely listed as activators; AID 1458; 210,000 compounds, 2.8% hits; also: nearly all actives have a fitted effect of over 55% in size
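HEK293 cells carry an SMN2 minigene-luciferase reporter in which exon 7 inclusion puts luciferase in frame. Cells were seeded at 2000 cells/well, attached for 10-12 hours, then exposed to compounds for 30-36 hours at 37C before ONE-Glo luminescence.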
Rab9 promoter act: activates the Rab9 promoter; Huh7 Rab9 promoter-luciferase reporter, luminescence, 24 h; Potency, µM (series often up to 9.22 µM), most hits filed as activators; 320,000 compounds, 2.8% hits; also: nearly all actives have a fitted effect of over 60% in size
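Using Huh7 cells stably transfected with Rab9 promoter–luciferase, compounds were incubated 24 h at 37 °C, 5% CO2; luciferase luminescence was read 10 min after reagent addition.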
ELG1 genotox: inducers of genotoxicity in HEK293T ELG1-luciferase cells; 330,000 compounds, 1.3% hits; AID 504466; HEK293T ELG1-luciferase reporter, luminescence, 16 h; Potency, µM (highest dose often 46 µM), hits mostly activators; also: nearly all actives have a fitted effect of over 60% in size
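Step 1: seed 2,000 HEK293T ELG1-luciferase cells per well. Step 2: add compound or DMSO, incubate 16 hr at 37 °C. Step 3: ONE-Glo, 30 min at room temperature, read luminescence.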
FLuc counter: inhibits or activates purified firefly luciferase, miR-21 counter-screen. 360,000 compounds, 6.9% hits. P08659. Potency, µM (titrated, usually from 57.5 µM), actives largely listed as inhibitors. AID 588342. purified FLuc, Km substrates, luminescence inhibition; also: nearly all actives have a fitted effect of over 55% in size
Target sequence (P08659 whole entry, looked up): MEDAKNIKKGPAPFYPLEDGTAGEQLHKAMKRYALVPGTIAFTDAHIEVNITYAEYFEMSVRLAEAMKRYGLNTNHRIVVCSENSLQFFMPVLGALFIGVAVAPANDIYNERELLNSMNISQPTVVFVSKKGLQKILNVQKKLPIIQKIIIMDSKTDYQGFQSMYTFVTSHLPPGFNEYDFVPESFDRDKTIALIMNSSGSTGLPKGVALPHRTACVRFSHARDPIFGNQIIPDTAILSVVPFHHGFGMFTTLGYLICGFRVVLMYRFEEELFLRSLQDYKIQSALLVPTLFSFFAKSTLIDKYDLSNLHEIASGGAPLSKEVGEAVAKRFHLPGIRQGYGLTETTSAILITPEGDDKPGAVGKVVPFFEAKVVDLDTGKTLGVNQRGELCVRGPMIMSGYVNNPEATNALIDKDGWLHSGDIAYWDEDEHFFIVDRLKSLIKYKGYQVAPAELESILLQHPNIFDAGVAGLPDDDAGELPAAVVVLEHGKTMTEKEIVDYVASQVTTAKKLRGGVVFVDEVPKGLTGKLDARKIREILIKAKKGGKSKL
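Biochemical qHTS of compounds, final roughly 60 µM downward over six points, against 10 nM purified firefly luciferase using Km concentrations of substrates (10 uM D-luciferin, 10 uM ATP) in Tris acetate pH 7.5 buffer; luminescence output.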
A number is an active result; – = inactive; ? = inconclusive; · = no result given; [ ] = dose if it differs, or a comment. Calls follow the shape of the dose curve; as a rule, active = well fitted curve in the direction sought with a large enough effect; inconclusive = small, poorly fitted or top-dose-only effect, or another doubt; inactive = no such curve, though single readings can be large; an effect the other way counts as inactive or inconclusive.

SMILES	ELG1 repair inh	NPC1 prom act	SMN2 splice enh	Rab9 promoter act	ELG1 genotox	FLuc counter
COCCCNc1nc2c(c(=O)[nH]c(=O)n2C)n1CC(O)COc1ccc(Cl)cc1 (configuration not stated)	·	·	–	·	·	–
CC(C)(CCc1nc2ccccc2[nH]1)C(=O)O	·	·	–[9.22 µM]	·	·	·
O=C(/C=C/c1ccccc1Cl)Nc1cccnc1	?	1.1µM	·	1.8µM	4.1µM	1.3µM
COc1ccccc1CNC(=O)CSc1nc(=O)[nH]c2c1CCCC2	·	·	·	·	·	–
Cc1ccc(OCC(=O)NNC(=S)NC(=O)C2CCCCC2)c(C)c1	–	–	·	–	–	–
Cc1nc(Cl)sc1C(=O)Nc1ccc(C(C)(C)C)cc1	?	–	·	–	?	11µM
CN1C(=O)c2ccccc2Sc2ccc(NC(=O)c3ccc(C#N)cc3)cc21	·	·	·	·	·	–
COc1ccc(-c2nc3ccccc3s2)cc1O	?	?	–	–	0.65µM	0.15µM
O=C1Nc2cc(Cl)ccc2Oc2cc(Oc3ccccc3)ccc21	·	·	·	·	·	–
COCCNC(=O)CSc1cn(CC(=O)N2CCCCCC2)c2ccccc12	·	·	·	·	·	–
O=C1NC(=Nc2ccccc2)S/C1=C/c1cccs1	?	?	?	?	?	11µM
CC(C)COc1ccc(C(=O)Nc2ccc([N+](=O)[O-])cc2)cc1	1.46µM	–	–	–	–	–
COc1cccc(NC(=O)C(=O)NCCC2CCCCN2S(=O)(=O)c2cccs2)c1 (configuration not stated)	?	–	·	–	–	11µM
Cc1cc(C)cc(OCCCn2c(-c3ccc(Cl)cc3)nc3ccccc3c2=O)c1	·	·	–	·	·	–
COCCCNC(=O)CN1C(=O)COc2ccc(S(=O)(=O)N3CCCC3)cc21	·	·	–	·	·	–
COc1ccc(C(=O)Nc2nc3c(s2)CCCC3)cc1Cl	·	·	·	·	·	2.39µM
CCCCN(C)C(=O)C1CCCN(c2ncnc3onc(-c4ccc(F)cc4)c23)C1 (configuration not stated)	·	·	·	·	·	–
COC(=O)CNc1c(-c2ccccc2)nc2ccc(Br)cn12	?	?	–	?	?	7.6µM
O=C1N[C@H](Cc2ccccc2)C(=O)N1Cc1cccc2ccccc12	·	·	–	·	·	·
O=C(NCC1CCCO1)c1ccc(Cl)c(S(=O)(=O)N2CCOCC2)c1 (configuration not stated)	–	–	·	–	–	–
Nc1nc(-c2ccc3c(c2)CCCC3)cs1	?	2.24µM	11.2µM	2.82µM	?	2.13µM
O=C1/C(=C\c2ccc(O)c(O)c2)N=C2CCCCCN12	?	–	·	–	?	19µM
C[N+]1(C)CCO[C@](O)(c2ccccc2)C1	·	·	–[9.22 µM]	·	·	·
Cc1ccc(O)c(-c2cc(C(=O)Nc3cccnc3)[nH]n2)c1	?	2.8µM	·	2.2µM	?	5.4µM
O=C1ON=C(c2ccc(Cl)cc2)/C1=C/c1ccc(O)cc1	?	–	–	–	?	11µM
SMILES	ELG1 repair inh	NPC1 prom act	SMN2 splice enh	Rab9 promoter act	ELG1 genotox	FLuc counter
CC(=O)Nc1ccc(OS(=O)(=O)c2ccccc2C)cc1	–	–	·	–	–	–
Cc1csc(NC(=O)CCCc2cccs2)n1	–	–	–	–	–	?
COc1cccc(N2CC(O)=C(c3nc4ccccc4s3)C2=N)c1	?	–	?	–	?	21µM
CSC1=NSC2=NC(=O)/C(=C\c3coc4ccccc4c3=O)C(=N)N12	–	–	–	–	–	–
COc1ccc(-c2csc(C3=C(O)CN(CCCN4CCCC4=O)C3=N)n2)cc1OC	–	–	?	–	–	8.49µM
O=C1NN(c2ccccc2)C(=O)/C1=C/c1ccc(-c2ccc(C(=O)O)cc2)o1	–	–	·	–	–	21.3µM
O=C(Nc1ccc(-c2cn3ccsc3n2)cc1)C1COc2ccccc2O1 (configuration not stated)	–	?	–	3.16µM	–	26.9µM
O=C(OC1CCOC1=O)c1cc(-c2cccc(Br)c2)nc2ccccc12 (configuration not stated)	–	–	–	–	–	?
COc1ccccc1/C=C1\Cc2ccccc2C1=O	?	–	·	–	?	10.7µM
CCOc1ccc(C(=O)c2oc3ccccc3c2NC(=O)Cc2coc3ccc(CC)cc23)cc1	·	·	–	·	·	–
O=C(Nc1ccc(F)cc1)Nc1ccc2snnc2c1	·	·	–	·	·	24µM
Cc1cccc(NC(=O)c2snc3c(=O)[nH]cnc23)c1	–	–	–	–	–	–
COc1ccc(C(C(=O)NC2CCCC2)N(C(=O)c2snc(C(N)=O)c2N)c2cccc(O)c2)cc1 (configuration not stated)	16µM	–	·	–	–	–
